Data as given in PubChem BioAssay (Tox21).
Results filed as inconclusive are left out. The source made the active and inactive calls. Unless noted, calls come from the whole dose curve; as a rule, active = well fitted curve in the direction sought with a large enough effect in the repeat runs; inconclusive = weak or mixed curves; inactive = no such curve, though single readings can be large; an effect the other way counts as inactive or inconclusive.

Key:
[1] = qHTS assay to identify small molecule agonists of the peroxisome proliferator-activated receptor delta (PPARd) signaling pathway - cell viability counter screen (AID 743211); note: nearly all actives have a fitted effect of over 55% in size; note: potency is the fitted concentration of half-maximal effect
In short: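 Viability of GeneBLAzer PPARd UAS-bla HEK293H cells was assessed after 17 h compound incubation at 37C, using CellTiter-Glo reagent added after the reporter read and luminescence recorded 30 min later.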

[2] = target: Peroxisome proliferator-activated receptor delta (Homo sapiens) (UniProt Q03181); test: qHTS assay to identify small molecule agonists of the peroxisome proliferator-activated receptor delta (PPARd) signaling pathway (AID 743212; calls by dose curve;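 note: HEK293H cells with PPARd UAS beta-lactamase reporter GeneBLAzer system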)
Peroxisome proliferator-activated receptor delta (Homo sapiens), sequence (Q03181 whole entry, looked up): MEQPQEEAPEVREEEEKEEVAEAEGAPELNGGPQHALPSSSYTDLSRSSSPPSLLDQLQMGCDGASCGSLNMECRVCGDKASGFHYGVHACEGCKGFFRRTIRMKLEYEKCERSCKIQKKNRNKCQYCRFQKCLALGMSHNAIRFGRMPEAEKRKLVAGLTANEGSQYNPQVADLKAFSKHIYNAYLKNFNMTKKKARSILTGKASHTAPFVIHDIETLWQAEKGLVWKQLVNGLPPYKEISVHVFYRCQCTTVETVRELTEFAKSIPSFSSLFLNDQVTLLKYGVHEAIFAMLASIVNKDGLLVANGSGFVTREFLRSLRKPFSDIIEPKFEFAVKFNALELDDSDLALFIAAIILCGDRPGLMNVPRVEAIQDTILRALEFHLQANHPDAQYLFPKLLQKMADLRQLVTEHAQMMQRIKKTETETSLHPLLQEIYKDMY
In short: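 Beta-lactamase reporter readout: a ratiometric FRET signal from the LiveBLAzer substrate after 2 h at room temperature. Compound exposure at 37 °C in PPARδ-bla HEK293H cells driven by an upstream activator sequence.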

[3] = target: Bile acid receptor (Homo sapiens) (UniProt Q96RI1); test: qHTS assay to identify small molecule antagonists of the farnesoid-X-receptor (FXR) signaling pathway (AID 743217; active = well fitted inhibition curve with a large enough effect in the signal ratio in the repeat runs, not every such curve was filed as active; the % refers to the signal ratio)
Bile acid receptor (Homo sapiens), sequence (Q96RI1 whole entry, looked up): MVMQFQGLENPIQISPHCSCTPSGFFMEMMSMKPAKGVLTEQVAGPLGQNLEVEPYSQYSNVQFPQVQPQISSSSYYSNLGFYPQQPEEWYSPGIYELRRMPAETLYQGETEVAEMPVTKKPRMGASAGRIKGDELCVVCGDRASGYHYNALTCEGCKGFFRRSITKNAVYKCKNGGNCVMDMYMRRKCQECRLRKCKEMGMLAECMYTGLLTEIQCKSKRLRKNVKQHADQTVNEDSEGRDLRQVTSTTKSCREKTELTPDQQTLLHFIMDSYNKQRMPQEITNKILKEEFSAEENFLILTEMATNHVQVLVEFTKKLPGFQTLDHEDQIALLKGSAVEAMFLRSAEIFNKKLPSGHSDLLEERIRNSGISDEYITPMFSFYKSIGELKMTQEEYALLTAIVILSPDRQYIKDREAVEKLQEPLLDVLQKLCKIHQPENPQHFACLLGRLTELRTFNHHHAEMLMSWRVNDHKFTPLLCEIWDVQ
In short: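 Antagonist mode: chenodeoxycholic acid at 50 uM final stimulates a UAS-driven beta-lactamase reporter in HEK 293T FXR-bla cells during 16 h, 37C compound exposure. Read-out is FRET substrate fluorescence after 2 h at room temperature.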

[4] = qHTS assay to identify small molecule agonists of the farnesoid-X-receptor (FXR) signaling pathway - cell viability counter screen (AID 743218); note: nearly all actives have a fitted effect of over 45% in size; note: potency is the fitted concentration of half-maximal effect
In short: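 Viability counter screen in the same wells: CellTiter-Glo luminescence, 30 min room-temperature incubation, measured after the beta-lactamase read. Cells were GeneBLAzer FXR-UAS-bla HEK 293T, compound-treated 16 h at 37C.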

[5] = target: Bile acid receptor (Homo sapiens) (UniProt Q96RI1); test: qHTS assay to identify small molecule agonists of the farnesoid-X-receptor (FXR) signaling pathway (AID 743220; active = well fitted activation curve with a large enough effect in the signal ratio in the repeat runs, not every such curve was filed as active; the % refers to the signal ratio)
In short: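 FXR-UAS-bla HEK 293T cells carrying a UAS-driven beta-lactamase reporter were plated for 5 h at 37C/5% CO2, then exposed to DMSO-dissolved Tox21 10K compounds for 16 h at 37C. A LiveBLAzer B/G FRET substrate was loaded for 2 h at room temperature before fluorescence reading.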

[6] = qHTS assay to identify small molecule antagonists of the farnesoid-X-receptor (FXR) signaling pathway - cell viability counter screen (AID 743221; active = well fitted cell-killing curve with a large enough effect in the repeat runs, not every such curve was filed as active; note: nearly all actives have a fitted effect of over 50% in size; note: potency is the fitted concentration of half-maximal effect)
In short: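 Quantitative HTS of the Tox21 10K library run in parallel with the beta-lactamase reporter read. HEK 293T cells carrying a UAS-driven bla reporter got compound and 50 uM CDCA (final) for 16 h; ATP-based luminescence followed.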

[7] = qHTS assay to identify small molecule antagonists of the peroxisome proliferator-activated receptor delta (PPARd) signaling pathway - cell viability counter screen (AID 743213); note: nearly all actives have a fitted effect of over 50% in size; note: potency is the fitted concentration of half-maximal effect
In short: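 In this counter screen, HEK293H cells carrying a UAS-beta-lactamase reporter are co-treated with test compounds and 300 nM L165041 (final) for 17 h at 37 C; cell viability is quantified by CellTiter-Glo luminescence.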

[8] = target: Vitamin D3 receptor (Homo sapiens) (UniProt P11473); test: qHTS assay to identify small molecule agonists of the vitamin D receptor (VDR) signaling pathway (AID 743222; calls by dose curve)
Vitamin D3 receptor (Homo sapiens), sequence (P11473 whole entry, looked up): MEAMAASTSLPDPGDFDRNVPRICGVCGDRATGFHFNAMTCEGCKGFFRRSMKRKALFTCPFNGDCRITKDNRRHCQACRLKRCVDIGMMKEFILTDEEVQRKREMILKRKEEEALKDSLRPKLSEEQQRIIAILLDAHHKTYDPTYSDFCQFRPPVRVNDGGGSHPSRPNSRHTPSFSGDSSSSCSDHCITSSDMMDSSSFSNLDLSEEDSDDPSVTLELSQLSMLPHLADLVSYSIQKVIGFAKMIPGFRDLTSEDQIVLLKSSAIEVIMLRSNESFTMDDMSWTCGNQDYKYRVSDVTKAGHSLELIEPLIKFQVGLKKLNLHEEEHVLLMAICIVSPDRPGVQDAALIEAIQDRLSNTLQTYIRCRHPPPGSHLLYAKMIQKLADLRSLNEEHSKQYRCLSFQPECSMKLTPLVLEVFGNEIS
In short: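 Agonist mode, beta-lactamase reporter: fluorescence from LiveBLAzer B/G FRET substrate (2 h, room temperature) read after 16 h compound treatment at 37 C of VDR-bla cells, which were pre-incubated 4 h after seeding.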

[9] = target: Peroxisome proliferator-activated receptor delta (Homo sapiens) (UniProt Q03181); test: qHTS assay to identify small molecule antagonists of the peroxisome proliferator-activated receptor delta (PPARd) signaling pathway (AID 743215; active = well fitted inhibition curve with a large enough effect in the signal ratio in the repeat runs, not every such curve was filed as active; the % refers to the signal ratio;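 note: cells stimulated with agonist L165041 at 300 nM final during compound exposure; series mostly up to about 62 µM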)
In short: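 Agonist L165041 (300 nM final) added with compound to PPARd-bla HEK293H UAS-bla reporter cells; 17 h incubation at 37 C. Read-out: LiveBLAzer FRET substrate, 2 h at room temperature, fluorescence intensity.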

[10] = target: Vitamin D3 receptor (Homo sapiens) (UniProt P11473); test: qHTS assay to identify small molecule antagonists of the vitamin D receptor (VDR) signaling pathway (AID 743223; active = well fitted inhibition curve with a large enough effect in the signal ratio in the repeat runs, not every such curve was filed as active; the % refers to the signal ratio)
In short: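 Fluorescence from LiveBLAzer B/G FRET substrate, read after 2 h at room temperature, reflects beta-lactamase reporter activity in VDR-bla cells treated 16 h at 37C with compounds and agonist 1alpha,25-dihydroxyvitamin D3 (3 nM final).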
% is set by controls: 0 for no effect and ±100 for the full control effect.

CCOC(=O)CCN(SN(C)C(=O)Oc1cccc2c1OC(C)(C)C2)C(C)C
inactive: Potency [1] | Potency [2] | Potency [3] | Potency [4] | Potency [5] | Potency [6]

CC(C)c1c(CN(C)C(C)Cc2ccccc2)n(C)n(-c2ccccc2)c1=O (stereo not drawn)
active: Potency [7] 13.3 µM
inactive: Potency [1] | Potency [2] | Potency [5] | Potency [6] | Potency [8]

N#Cc1ccc(N(CC(N)=O)CC(F)(F)F)cc1C(F)(F)F
inactive: Potency [1] | Potency [2] | Potency [9] | Potency [3] | Potency [4] | Potency [5] | Potency [6] | Potency [8] | Potency [10]

O=C(N[C@H]1N=C(c2ccccc2F)c2cccc3c2N(CC3)C1=O)c1cc2ccccc2[nH]1
inactive: Potency [1] | Potency [2] | Potency [9] | Potency [4] | Potency [6] | Potency [8] | Potency [10]

ClSC(Cl)(Cl)Cl
inactive: Potency [1] | Potency [2] | Potency [9] | Potency [6]

CSC(C)(C)/C=N/O
inactive: Potency [1] | Potency [2] | Potency [7] | Potency [4] | Potency [6] | Potency [8] | Potency [10]

O=c1[nH]c(Cl)c(Cl)cc1Cl
inactive: Potency [1] | Potency [2] | Potency [3] | Potency [4] | Potency [5] | Potency [6] | Potency [8] | Potency [10]

ClC(Cl)C(Cl)(Cl)Cl
inactive: Potency [1] | Potency [2] | Potency [9] | Potency [3] | Potency [4] | Potency [5] | Potency [6] | Potency [8]

COC(=O)/C=C(\C)OP(=O)(OC)OC
inactive: Potency [1] | Potency [2] | Potency [4] | Potency [5] | Potency [6] | Potency [8] | Potency [10]

Clc1ccc(C(c2ccc(Cl)cc2)C(Cl)Cl)cc1
inactive: Potency [2] | Potency [9] | Potency [5] | Potency [6] | Potency [8] | Potency [10]
active: Potency [1] 44.4 µM

CCC1(CC)C(=O)N=C(O)NC1=O
inactive: Potency [1] | Potency [2] | Potency [9] | Potency [4] | Potency [6] | Potency [8] | Potency [10]

O=[N+]([O-])c1ccc(CCl)cc1
inactive: Potency [1] | Potency [2] | Potency [7] | Potency [6] | Potency [8] | Potency [10]

CCC(C)Nc1c([N+](=O)[O-])cc(C(C)(C)C)cc1[N+](=O)[O-] (stereo not drawn)
inactive: Potency [1] | Potency [2] | Potency [7] | Potency [4] | Potency [6] | Potency [10]

Oc1cc(Cl)cc(Cl)c1
inactive: Potency [1] | Potency [2] | Potency [4] | Potency [6] | Potency [8] | Potency [10]

NC1CCC(CC2CCC(N)CC2)CC1 (stereo not drawn)
inactive: Potency [1] | Potency [2] | Potency [9] | Potency [3] | Potency [5] | Potency [6]

Clc1ccc(C(Cl)(Cl)Cl)cc1Cl
inactive: Potency [1] | Potency [2] | Potency [7] | Potency [6] | Potency [8] | Potency [10]

NC(=O)C(Cl)Cl
inactive: Potency [1] | Potency [2] | Potency [4] | Potency [6]

Cc1nn(-c2cc(NS(C)(=O)=O)c(Cl)cc2Cl)c(=O)n1C(F)F
inactive: Potency [1] | Potency [2] | Potency [7] | Potency [4] | Potency [6] | Potency [8] | Potency [10]

CC(Cc1ccc2c(c1)OCO2)NO (stereo not drawn)
inactive: Potency [1] | Potency [2] | Potency [9] | Potency [3] | Potency [4] | Potency [5] | Potency [6] | Potency [8] | Potency [10]

O=Cc1ccccc1
inactive: Potency [1] | Potency [2] | Potency [3] | Potency [4] | Potency [5] | Potency [6] | Potency [8] | Potency [10]

CC(C)=CCN1CC[C@@]2(C)c3cc(O)ccc3C[C@@H]1[C@@H]2C
inactive: Potency [1] | Potency [2] | Potency [7] | Potency [6] | Potency [8] | Potency [10]

COc1cnc(OC)n2nc(NS(=O)(=O)c3c(OCC(F)F)cccc3C(F)(F)F)nc12
inactive: Potency [1] | Potency [2] | Potency [7] | Potency [6]

[O]=[Cr][O][Cr]=[O]
inactive: Potency [1] | Potency [7] | Potency [3] | Potency [4] | Potency [5] | Potency [6] | Potency [8]

ClC1(Cl)C2(Cl)C3(Cl)C4(Cl)C(Cl)(Cl)C5(Cl)C3(Cl)C1(Cl)C5(Cl)C24Cl (stereo not drawn)
inactive: Potency [1] | Potency [7] | Potency [9] | Potency [5] | Potency [6] | Potency [8] | Potency [10]

Cc1cc2c3c(c1)C(c1ccccc1)=N[C@@H](NC(=O)c1ccncc1)C(=O)N3CC2
inactive: Potency [1] | Potency [7] | Potency [3] | Potency [4] | Potency [5] | Potency [6] | Potency [8]

N#CCCl
inactive: Potency [1] | Potency [7] | Potency [3] | Potency [4] | Potency [5] | Potency [6] | Potency [8] | Potency [10]

Nc1cc(Cl)ccc1Cl
inactive: Potency [1] | Potency [7] | Potency [9] | Potency [4] | Potency [6]

Cc1ccc(C)c2ccccc12
inactive: Potency [1] | Potency [7] | Potency [9] | Potency [3] | Potency [4] | Potency [5] | Potency [6] | Potency [8] | Potency [10]

N#Cc1sc2c(=O)c3ccccc3c(=O)c=2sc1C#N
active: Potency [1] 7.76 µM | Potency [7] 12.3 µM | Potency [4] 34.7 µM | Potency [6] 34.7 µM
inactive: Potency [5]

Clc1c(Cl)c(Cl)c(Cl)c(Cl)c1Cl
inactive: activity change, negative = cytotoxicity [1] 0.119% [at 5.95 µM] | viability change, negative = cytotoxic [7] 0.753% [at 6.26 µM] | ratio activity, negative = inhibition [9] -0.823% [at 6.26 µM] | viability change, negative = cytotoxic [4] 24.1% [at 5.95 µM] | activity change, negative = cytotoxicity [6] 10.7% [at 5.95 µM] | activation [8] -0.148% [at 6.01 µM] | activity change, negative = inhibition [10] 0.227% [at 6.95 µM]

CCCCCCCc1ccc(O)cc1
active: Potency [1] 21.9 µM
inactive: Potency [2] | Potency [6] | Potency [8]
